Experimental data taken from PubChem BioAssay (EPA / NIEHS).
Inconclusive results are not listed. Activity calls are given as the source filed them. The calls were made as follows, unless noted: active = hit-call score of the fitted dose curve at least 0.9, where 1 is the maximum; inactive = score below 0.9. Starred links: 1 amine or outer side, 2 acyl side, 3 side chain; linkers in the order of their positions; H or OH if unused. Positions of bridges follow the written chain, without caps; N, C: chain ends. Non-standard residues stand in square brackets, D forms with d. Residues, ends and D or L forms follow the SMILES beside them. Adda = CO[C@@H](Cc1ccccc1)[C@@H](C)/C=C(C)/C=C/[C@H](N[*:1])[C@H](C)C(=O)[*:2]; dAsp(3S-Me) = C[C@H](C(=O)[*:3])[C@@H](N[*:1])C(=O)[*:2]; d(γGlu) = O=C(O)[C@@H](CCC(=O)[*:2])N[*:1]; NMeDha = C=C(NC)C(=O)O

Experiments:
[1] = CCTE_Harrill_HTTr_CellCount_MCF7: CCTE's Cell Proliferation Assessment for the High-Throughput Transcriptomics (HTTr) Platform, Harrill Lab (AID 2284012; active = hit-call score of the fitted dose curve at least 0.9, where 1 is the maximum;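 also: cells exposed to compound for six hours; intended direction is loss of nuclei count meaning fewer cells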)
Outline: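 Cell count from high-content imaging of Hoechst-labeled nuclei serves as viability/growth readout. Chemicals were applied to MCF-7 cells in eight concentrations for six hours, with fitting in both directions relative to DMSO.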

[2] = CCTE_Harrill_HTTr_Apoptosis_MCF7: CCTE's 6-hour Apoptosis Assessment for the High-Throughput Transcriptomics (HTTr) Platform, in MCF-7 cells cultured in DMEM + 10% fetal bovine serum, Harrill Lab (AID 2284011)
Outline: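 MCF-7 (DMEM + 10% FBS), 384-well; 8-pt dilution series, 6 h chemical exposure; caspase-3/7 activation via CellEvent Caspase 3/7 Green, HCI; bidirectional fit vs DMSO.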

[3] = UKN5_HCS_SBAD2_cell_viability: Viability Assessment in the University of Konstanz (UKN) Leist Lab Neurite Outgrowth Assay in human iPSC-derived immature Dorsal Root Ganglia Neurons (UKN5) (AID 2284056)
Outline: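 iPSC-derived immature peripheral neurons (SBAD2) seeded on Matrigel with CHIR99021, SU5402 and DAPT, dosed 1 h later for 24 h. Viability from Hoechst H-33342 and calcein-AM live staining, high-content imaging; bidirectional fit versus DMSO.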

[4] = UKN5_HCS_SBAD2_neurite_outgrowth: University of Konstanz (UKN) Leist Lab Neurite Outgrowth Assay in human iPSC-derived immature Dorsal Root Ganglia Neurons (UKN5) (AID 2284070); settings: actives raise or lower the signal
Outline: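 Neurite area from calcein-AM high-content images after 24 h exposure (staining included), with H-33342 for viability, fitted both directions against DMSO. Cells: thawed immature SBAD2 peripheral neurons, 100.000 cells/cm2, with CHIR99021, SU5402, DAPT; dosing 1 h after seeding.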

[5] = UKN4_HCS_LUHMES_neurite_outgrowth: University of Konstanz (UKN) Leist Lab Neurite Outgrowth Assay in human LUHMES cells (UKN4) (AID 2284206); settings: actives raise or lower the signal
Outline: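 After 24 h compound treatment beginning shortly after replating of 2-day-differentiated LUHMES cells, calcein-AM and H-33342 live staining allowed high-content imaging of neurite area and viability. Fitted bidirectionally against DMSO.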

[6] = UKN4_HCS_LUHMES_cell_viability: Viability Assessment in the University of Konstanz (UKN) Leist Lab Neurite Outgrowth Assay in human LUHMES cells (UKN4) (AID 2284232)
Outline: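 Viability was read by high-content imaging of calcein-AM/H-33342-stained cells after 24 h toxicant exposure, staining included. Cells: human LUHMES on day 2 of dopaminergic differentiation, dosed shortly after attachment; DMSO baseline, bidirectional curve fitting.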

[7] = IUF_NPC5_oligodendrocyte_differentiation_120hr: Leibniz Research Institute for Environmental Medicine (IUF) 120-hour Oligodendrocyte Differentiation Assay (NPC5) (AID 2284304; active = hit-call score of the fitted dose curve at least 0.9, where 1 is the maximum;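 also: primary human fetal neural progenitor spheres plated to migrate and differentiate; share of O4-positive cells among Hoechst nuclei found by CNN image analysis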)
Outline: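 Oligodendrocyte differentiation was scored after 120 h as the O4-positive share of Hoechst-stained nuclei across the neurosphere migration area, using a trained convolutional neural network on high-content fluorescence images. Human fetal neural progenitor spheres were dosed from day 0, normalised to DMSO.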

[8] = IUF_NPC4_neurite_area_120hr: Leibniz Research Institute for Environmental Medicine (IUF) 120-hour Neuronal Morphology Assay for Neurite Area (NPC4) (AID 2284305; active = hit-call score of the fitted dose curve at least 0.9, where 1 is the maximum)
Outline: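 Neurite area (pixels, nuclei excluded) of TUBB3-positive neurons from hNPC spheres differentiating 5 days under continuous exposure at 37 C, 5% CO2. High-content imaging; loss of signal versus DMSO control across 7 concentrations.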

[9] = CCTE_Mundy_HCI_Cortical_Synap_Neur_Matur_BPCount: CCTE's Synaptogenesis and Neurite Maturation Assay in rat cortical cells for Branch Point Count, Mundy Lab (AID 2284211)
Outline: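 HCI read-out of branch points from MAP2/synaptophysin/Hoechst immunofluorescence; rat cortical cultures, AraC DIV 5, dosing DIV 7, fixed DIV 12; fit in positive direction vs DMSO baseline.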

[10] = CCTE_Mundy_HCI_Cortical_NOG_NeuriteCount: CCTE's Neurite Outgrowth Assay in rat cortical cells for Neurite Count, Mundy Lab (AID 2284212);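 also: cells fixed about two days after chemical exposure began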
Outline: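 Rat cortical primary cells; compound added 2 h post-plating, 1/10 dilution of working solution. Anti-betaIII-tubulin/AF488 ICC; ArrayScan neurite count vs DMSO.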

[11] = CCTE_Mundy_HCI_Cortical_Synap_Neur_Matur_NeuriteCount: CCTE's Synaptogenesis and Neurite Maturation Assay in rat cortical cells for Neurite Count, Mundy Lab (AID 2284222);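 also: exposure from day 7 to day 12 in vitro with readout at day 12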
Outline: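 Chemical exposure runs DIV 7–12 in rat cortical cultures, glia suppressed by AraC at DIV 5; measurement is at DIV 12. Imaging-derived neurite counts are fitted against DMSO baseline.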

[12] = CCTE_Mundy_HCI_Cortical_NOG_BPCount: CCTE's Neurite Outgrowth Assay in rat cortical cells for Branch Point Count, Mundy Lab (AID 2284237)
Outline: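 Measured 50.33 h after dosing, this morphology endpoint uses rat primary cortical cultures labelled for betaIII-tubulin. Branch points are quantified by high-content imaging, with DMSO as negative control and baseline.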

[13] = CCTE_Mundy_HCI_Cortical_Synap_Neur_Matur_NeuronCount: CCTE's Synaptogenesis and Neurite Maturation Assay in rat cortical cells for Neuron Count, Mundy Lab (AID 2284242; active = hit-call score of the fitted dose curve at least 0.9, where 1 is the maximum;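 also: hits reduce neuron count versus DMSO baseline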)
Outline: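 Neuron counts come from automated high-content imaging of Hoechst nuclei and MAP2/synaptophysin immunostaining at DIV 12, with loss of signal judged against DMSO. Cultures of rat cortical cells had glial growth arrested by AraC at DIV 5; chemical exposure began DIV 7.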

[14] = IUF_NPC1_cytotoxicity_72hr: Cytotoxicity Assessment at 72 hours in the Leibniz Research Institute for Environmental Medicine (IUF) Neural Progenitor Cell Proliferation Assay (NPC1) (AID 2284332; active = hit-call score of the fitted dose curve at least 0.9, where 1 is the maximum;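 also: rising LDH signal means more cytotoxicity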)
Outline: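 Cytotoxicity by LDH membrane-integrity assay on medium supernatants, fluorescence via resazurin reduction, after 3-day single exposure of primary hNPC spheres at 37C, pH 7.2-7.6 with growth factors. Fitted upward against baseline.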

## CCCCC(CC)COC(=O)c1cc(Br)c(Br)c(Br)c1Br (centres undefined)
[1]
  outcome: inactive

## FC(F)(F)c1ccc(OCCCOc2c(Cl)cc(OCC=C(Cl)Cl)cc2Cl)nc1
[1]
  outcome: inactive

## ClC1=C(Cl)[C@]2(Cl)[C@H]3[C@H]([C@H](Cl)C(Cl)[C@@H]3Cl)[C@@]1(Cl)C2(Cl)Cl (some centres undefined)
[2]
  outcome: inactive

## ClC=C(Cl)CCl
[2]
  outcome: inactive
[1]
  outcome: inactive

## C[n+]1ccc(-c2ccccc2)cc1
[3]
  outcome: inactive
[4]
  outcome: inactive
[5]
  AC50: 2690 nM (active)
[6]
  outcome: inactive
[7]
  outcome: inactive
[8]
  outcome: inactive

## C[C@H](N)Cc1ccccc1
[9]
  outcome: inactive
[10]
  outcome: inactive
[11]
  outcome: inactive
[12]
  outcome: inactive
[13]
  AC50: 43.6 nM (active)

## C=C1C(=O)N[C@H](C)C(=O)N[C@H](CC(C)C)C(=O)N[C@@H](C(=O)O)[C@H](C)C(=O)N[C@@H](CCCN=C(N)N)C(=O)N[C@@H](/C=C/C(C)=C/[C@H](C)[C@H](Cc2ccccc2)OC)[C@H](C)C(=O)N[C@@H](C(=O)O)CCC(=O)N1C (R[Adda][d(γGlu)][NMeDha][dA][dL][dAsp(3S-Me)]-OH; lactam N-7)
[2]
  outcome: inactive
[1]
  outcome: inactive

## O=C1CCO1
[2]
  outcome: inactive
[1]
  outcome: inactive

## CCOP(=O)(O)OCC
[2]
  outcome: inactive

## O=C(O)CCCOC(=O)c1ccccc1C(=O)O
[2]
  outcome: inactive
[1]
  outcome: inactive

## CP(=O)(O)CCC(N)C(=O)O (centres undefined)
[3]
  outcome: inactive
[4]
  outcome: inactive
[5]
  outcome: inactive
[6]
  outcome: inactive
[8]
  outcome: inactive
[14]
  outcome: inactive
